TEAD-YAP block: TEAD-YAP interaction inhibition | HEK-TIYL cells, TEAD-Gal4/YAP UAS-luciferase luminescence | inhibition, % at 9.12 µM | actives 1.4% (n = 640,000) | AID 1259422; in the data active = inhibition above about 32%;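 note: 0% = median of test compound wells and 100% = reference inhibitor wells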
GPR151 activ: activates the human receptor GPR151. activation, % at 11.2 µM. Q8TDV0. AID 1508602. actives 1% (n = 650,000). PathHunter beta-arrestin GPR151 cells, luminescence; in the data active = activation above about 4.9%;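 note: 0% = median of compound wells and 100% = cells with positive control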
Target sequence (Q8TDV0 whole entry, looked up): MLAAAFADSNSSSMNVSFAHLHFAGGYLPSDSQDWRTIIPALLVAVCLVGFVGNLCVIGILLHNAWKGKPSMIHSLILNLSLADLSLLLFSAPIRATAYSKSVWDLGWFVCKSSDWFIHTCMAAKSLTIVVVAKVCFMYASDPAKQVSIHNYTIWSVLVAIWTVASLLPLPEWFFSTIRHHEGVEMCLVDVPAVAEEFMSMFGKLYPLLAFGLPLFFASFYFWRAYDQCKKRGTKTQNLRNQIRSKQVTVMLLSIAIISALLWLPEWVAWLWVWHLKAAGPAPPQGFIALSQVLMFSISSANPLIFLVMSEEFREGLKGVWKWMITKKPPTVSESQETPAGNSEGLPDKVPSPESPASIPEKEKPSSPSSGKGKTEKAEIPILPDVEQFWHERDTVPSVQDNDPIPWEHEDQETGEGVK
FBW7 act: human FBW7 E3 ligase activation, primary screen | Q969H0 | AlphaScreen FBW7–phospho-cyclin E peptide binding, activator screen | normalized activity (activation), % at 26.1 µM | actives 0.13% (n = 650,000); in the data active = normalized activity above about 1.9%;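 note: purified mutant Fbw7 with reduced substrate affinity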
MITF inh: blocks human microphthalmia-associated transcription factor. actives 0.91% (n = 650,000). inhibition, % at 2.6 µM. O75030. AlphaScreen MITF homodimerization, bead proximity signal; in the data active = inhibition above about 50%;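 note: 0% = vehicle wells with protein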
GPR151 confirm: human GPR151 activation, confirmation screen. shares compounds with GPR151 activ. GPR151 PathHunter beta-arrestin cells, luminescence, 90 min; % of EA-reagent control over plate median. activation, % at 11.2 µM. 6,700 tested, under 10 active;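 active = mean percent activation across replicates above the confirmation screen cutoff of 4.91%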
GPR119 ag: activates human GPR119 in a GPR151 counter-screen; GPR119 PathHunter beta-arrestin cells, luminescence, 90 min; 0 = compound-well median, 100 = enzyme-acceptor control; actives 0.3% (n = 6,700); AID 1508611; shares compounds with GPR151 activ; activation, % at 11.2 µM;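 active = mean percent activation in the counterscreen above 29.09%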;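 note: counterscreen on off-target GPR119 to flag nonselective hits from the GPR151 activator screen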
Active calls of the source: *; x = not tested or not shown. Rows were chosen to be rich in hits. Some 3.5% of all compounds tested hit in one or more screens of this group.

SMILES	TEAD-YAP block	GPR151 activ	FBW7 act	MITF inh	GPR151 confirm	GPR119 ag
COc1ccc(-n2nc(C(=O)NCC(=O)Nc3ccc(F)cc3)c3ccccc3c2=O)cc1OC	16.5	1.2	-0.1	-7.9	x	x
Cc1ccccc1-c1nnc(SCC(=O)N2CCN(c3ccccc3)CC2)o1	11.7	6.5*	0.1	4.9	0.6	5.7
O=C(Cn1c(=O)oc2ccccc21)N1CC(c2nc3ccccc3[nH]2)C1	8.1	0.0	-0.3	1.2	x	x
COc1ccc2c(c1)CC(C(=O)Nc1ccc(-c3ccnc(N)n3)cc1O)CO2 (stereo not given)	9.7	1.0	0.1	18.9	x	x
O=C(COC(=O)c1ccccc1O)c1ccc(Br)cc1	-21.7	-2.0	0.1	17.8	x	x
O=C1CCCN1CCn1cnc2c(NCCN3CCOCC3)nc(Nc3nccc4ccccc34)nc21	-2.7	5.3*	-0.1	6.1	0.4	-7.4
O=C(Nc1ccccc1C(=O)NCCc1ccccc1)c1ccccc1Cl	13.1	1.1	0.1	31.4	x	x
CC(=O)c1cccc(NC(=O)COc2ccc(C)cc2Br)c1	-41.2	-0.6	0.1	5.3	x	x
O=C(O)CN1CCOCCOCCN(CC(=O)O)CCOCCOCC1	3.3	5.9*	-0.1	3.0	0.5	-3.1
O=C(CN1C(=O)c2cccc3cccc(c23)C1=O)NCCO	-4.1	2.0	-0.1	-0.7	x	x
CC(=O)Nc1ccc(OCC(O)CNC2CCCC2)cc1 (stereo not given)	-0.9	5.5*	0.3	24.4	0.8	12.0
CC(C)(CN1CCN(c2ccccc2)CC1)NS(=O)(=O)c1ccccc1	-7.0	5.5*	-0.2	4.7	0.0	-3.7
COc1cccc(-n2nnc3c(=O)n(CC(=O)Nc4ccc(Cl)cc4)cnc32)c1	11.6	2.8	-0.1	14.8	x	x
Cc1cc(C)c2sc(NC(=O)CCC3CCCC3)nc2n1	-11.0	5.3*	-0.3	-6.2	1.1	-7.4
CCCS(=O)(=O)N1CCN=C1SCc1ccccc1	-4.4	0.8	0.0	-0.1	x	x
Cc1cc(O)c(C2=Nc3ccccc3SC(c3ccc4c(c3)OCO4)C2)c(=O)o1 (stereo not given)	-29.9	-0.3	-0.1	-5.6	x	x
CCC(Sc1nnc(-c2ccccc2)n1N)C(=O)O (stereo not given)	-0.1	-1.0	0.1	3.1	x	x
N#C/C(=C/c1cccc([N+](=O)[O-])c1)C(=O)Nc1ccc(O)cc1	-7.6	-0.8	0.9	0.7	x	x
COc1ccccc1C(=O)Oc1ccc(C)cc1-n1nc2ccccc2n1	-51.3	-8.6	0.2	15.6	x	x
COc1cccc(-c2nc3ccccc3c(=O)n2NC(=O)c2ccc(F)cc2Cl)c1	-4.8	-1.1	1.3	11.6	x	x
COc1ccc(Nc2nc(N3CCN(C)CC3)c3ccccc3n2)cc1	2.0	9.5*	0.0	3.8	0.7	-3.2
N#C/C(=C\c1ccc2c(c1)OCO2)C(=O)Nc1ccc(Cl)c([N+](=O)[O-])c1	4.0	6.0*	-0.1	16.4	0.7	-11.7
COc1ccc(C2CC(c3c(-c4ccccc4)c4cc(Br)ccc4[nH]c3=O)=NO2)cc1 (stereo not given)	1.4	8.4*	0.1	-11.1	0.3	-7.2
COc1cc(S(=O)(=O)N2CCN(c3ccc(C)c(C)c3)CC2)ccc1F	-2.9	5.9*	0.0	-0.8	2.3	3.5
N/C(=N\OC(=O)c1ccc(F)cc1)c1ccc(Cl)cc1	-15.8	-0.4	0.0	1.2	x	x
SMILES	TEAD-YAP block	GPR151 activ	FBW7 act	MITF inh	GPR151 confirm	GPR119 ag
COc1ccc(CNc2ccc3ncc(-c4ccc(OC)cc4)n3n2)cc1	21.8	5.5*	-0.1	-14.2	0.5	-1.8
COc1ccc(Cl)cc1-n1c(SCc2ccccc2F)nc2[nH]ncc2c1=O	-10.6	1.0	-0.2	-1.5	x	x
O=C(O)CCC(=O)N1N=C(c2c(-c3ccccc3)c3cc(Br)ccc3[nH]c2=O)CC1c1ccco1 (stereo not given)	8.2	5.4*	-0.3	-7.3	0.4	2.6
C=CCn1c(COc2ccccc2C)n[nH]c1=S	8.8	-0.8	0.5	8.2	x	x
CCOc1ccc(NC(=O)Cn2c(-n3nc(C)cc3C)nc(C)cc2=O)cc1	13.6	9.1*	0.2	10.3	0.8	6.7
CCCOc1ccc(N2C(=O)CC(Nc3ccc(Cl)cc3)C2=O)cc1 (stereo not given)	18.9	2.0	-0.1	7.2	x	x
CCN1CCC(Oc2ccc(-c3ccc(COC)cc3)cc2)CC1	-30.1	4.2	0.0	7.4	x	x
